Drawing on PubChem BioAssay (NCI), this text covers growth for 38 molecules.

SMILES strings stand for the structures. The panel holds about 83,000 compounds, 20% with a hit somewhere; the sample as a whole holds those more often.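 Interpretation: 100, growth as untreated; towards 0, rising growth inhibition; 0, no net growth; 0 to -100, cell death. Compounds scoring below 10 were considered active.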 The source made the active and inactive calls.

One assay deals with SF-539 CNS. Description: NCI-60 one-dose screen, 48 h (100 = growth as untreated, 0 = no growth, -100 = all killed). To be noted: 10 µM unless noted.
Turning to `Cc1cc2nc3c4ccccc4n(CC4=NCCN4)c3nc2cc1C`, the growth is -94.2% (active).

For the molecule `Cn1cc(-c2nc(N)nnc2-c2c[nH]c3ccc(F)cc23)c2cccnc21`, the growth is 40.8% (inactive).

For `COc1ccc(N2N=C(c3ccc4c(c3)OCO4)CC2c2cccc(NC(=O)CCNS(=O)(=O)c3ccc(Cl)cc3)c2)cc1` (stereo not given), the growth was 38.2% (inactive).

Consider `Cc1nc(Nc2ccccn2)sc1C(=O)CC(SCC(=O)Nc1ccc(Cl)cc1)c1ccccc1F` (stereo not given), for which the growth was -58.4% (active).

Consider `Cc1cccc(-c2nc(Nc3ccc(C)c(S(N)(=O)=O)c3)c3ccccc3n2)c1`, for which the growth is 9.73% (active).

Take `CN(C)CCn1c2ccccc2c2nc3cc(C(F)(F)F)ccc3nc21`: the growth was 26.3% (inactive).

Regarding `S=C(Nc1ccccc1)Nc1ccc(OCc2nc3ccccc3[nH]2)cc1`, the growth was 30.7% (inactive).

In another assay the test system is UACC-257 melanoma. The assay is described as above. The following applies: 10 µM unless noted.
Turning to `O=C1NC(=O)c2c1c1c3cc(Br)ccc3[nH]c1c1oc3ccc(F)cc3c21`, the growth is 48.4% (inactive).

As to `C#CCOc1ccc(/C=N/Nc2nc(-c3ccc(F)cc3)cs2)cc1OC`, the growth was 63.7% (inactive).

In the case of `O=C1NC(=O)/C(=C/c2ccccc2OCc2cc3ccccc3nc2Cl)S1`, the growth is 89.4% (inactive).

As to `Cc1ccc(NCC(=O)Cn2cc(COc3ccc(C=Nc4cnc5ccccc5c4)cc3)nn2)cc1`, the growth was 105% (inactive).

Take `C/C(=N\N=C1/C(=O)Nc2ccccc21)c1ccc2c(c1)Nc1ccccc1S2`: the growth was 27.5% (inactive).

`C/C(=N\N=C1/C(=O)Nc2ccc(Cl)cc21)c1ccc2c(c1)Nc1ccccc1S2`: the growth was 10.1% (inactive).

Regarding `CCN(CC)c1ccnc(CNCCSC(c2ccccc2)(c2ccccc2)c2ccc(C)cc2)c1`, the growth is -90.1% (active).

Turning to `Cc1cc2c(cc1Cl)C(=O)/C(=C/c1ccccc1)O2`, the growth was 36.1% (inactive).

As to `COc1ccc(C(=O)/C=C/c2ccc(OCc3ccc(F)cc3)c(OC)c2)cc1OC`, the growth is 33.6% (inactive).

Consider `COc1cc(OC)c2c3nc4cc(C)c(C)cc4nc3n(CCN(C)C)c2c1`, for which the growth was 101% (inactive).

With `N=C1N=C(SCc2nc3ccccc3[nH]2)NC(=O)/C1=C/c1ccc(Cl)cc1`, the growth was 106% (inactive).

For `COc1ccc(C2CC(c3ccc(S(=O)(=O)NCCNc4nc(Nc5ccc(F)cc5)nc(N(C)C)n4)cc3)=Nc3c(N)nc(N)nc3N2)cc1` (stereo not given), the growth was 100% (inactive).

For `O=C(Cn1nc(-c2ccccc2)ccc1=O)N/N=C/c1ccc(N2CCOCC2)cc1`, the growth was 99.2% (inactive).

Turning to `CC1(C)CC[C@]2(C(=O)O)CC[C@]3(C)C(=CCC4[C@@]5(C)C[C@@H](O)[C@@H]6OC(c7cccc(Br)c7)OC[C@@]6(C)C5CC[C@]43C)C2C1` (stereo not given in full), the growth was 53.1% (inactive).

`COc1ccc(C(=O)/C=C/c2ccc(OCc3ccccc3)c(OC)c2)cc1OC`: the growth was 58.9% (inactive).

For the molecule `O=C(N=Nc1c(O)[nH]c2ccc([N+](=O)[O-])cc12)c1ccc2nc(-c3ccccc3)[nH]c2c1`, the growth was 84.6% (inactive).

Consider `C/C(=N\N=C\c1cc([N+](=O)[O-])ccc1Cl)c1ccc2c(c1)Nc1ccccc1S2`, for which the growth is 81.5% (inactive).

For `C=C1CCC2C3(C)COC(c4ccc(F)cc4)OC3CCC2(C)C1C/C=C1/C(=O)OCC1O` (stereo not given), the growth was -62.6% (active).

Turning to `CCCSc1nc(NCCc2c[nH]c3ccccc23)c(C#N)c(-c2ccc(OC)cc2)n1`, the growth was 89.8% (inactive).

As for `N/C(=N\c1nc2ccccc2s1)NC(=O)Nc1ccccc1Br`, the growth is 54.8% (inactive).

As to `O=C(Cn1c2c(sc1=O)[C@H]1[C@@H](O)[C@@H](O)[C@H](O)[C@@H]1CS2)N1CCOCC1`, the growth was 110% (inactive).

Take `COC(=O)/C=C/c1cccc2c1C(=O)NC(C)(c1cc3ccccc3oc1=O)N2` (stereo not given): the growth was 77.7% (inactive).

On to `Brc1ccc(-c2n(Cc3ccc4ccccc4c3)c(-c3ccccc3)c(-c3ccccc3)[n+]2Cc2ccc3ccccc3c2)cc1`, for which the growth was -89.6% (active).

Regarding `COc1ccc(NC(=O)Cn2c3c(sc2=O)[C@H]2[C@@H](O)[C@@H](O)[C@H](O)[C@@H]2CS3)cc1`, the growth is 102% (inactive).

Consider `Cc1cc2nc3c4ccccc4n(CCCN(C)C)c3nc2cc1C`, for which the growth is -81.2% (active).

In the case of `O=S(=O)(Nc1cccc(-n2cnc3cc(-c4ccc(O)cc4)ccc32)c1)C1CC1`, the growth is 68.4% (inactive).

Turning to `CN(C)c1ccnc(CNCCSC2(c3ccc(C(F)(F)F)cc3)c3ccccc3C=Cc3ccccc32)c1`, the growth is -20.6% (active).

With `CN(C)c1nc(NCCNS(=O)(=O)c2ccc(C3=Nc4c(N)nc(N)nc4NC(c4ccc(C(F)(F)F)cc4)C3)cc2)nc(Nc2ccc(F)cc2)n1` (stereo not given), the growth is 43% (inactive).

Turning to `O=C(NN1C(=O)/C(=C/C=C/c2ccc([N+](=O)[O-])o2)SC1=S)c1ccc(Cl)cc1`, the growth was -93.3% (active).

As for `COCOc1ccc2c(=O)c(C)c(C(=O)N[C@@H](Cc3ccccc3)C(O)C(=O)NCCc3ccc(OC)cc3)oc2c1` (stereo not given in full), the growth is 116% (inactive).

With `C#CCOc1cc(N(CC)CC)ccc1C(C(=O)NC(C)(C)C)N(C(=O)C1CCc2cc(F)ccc2O1)c1ccc(Br)cc1` (stereo not given), the growth is 87.8% (inactive).

`Cc1cc2nc3c4ccccc4n(CC4=NCCN4)c3nc2cc1C`: the growth was -44.4% (active).

For `Cn1cc(-c2nc(N)nnc2-c2c[nH]c3ccc(F)cc23)c2cccnc21`, the growth is 61.9% (inactive).

For the molecule `COc1ccc(N2N=C(c3ccc4c(c3)OCO4)CC2c2cccc(NC(=O)CCNS(=O)(=O)c3ccc(Cl)cc3)c2)cc1` (stereo not given), the growth is 49.2% (inactive).

Consider `Cc1nc(Nc2ccccn2)sc1C(=O)CC(SCC(=O)Nc1ccc(Cl)cc1)c1ccccc1F` (stereo not given), for which the growth is 36.9% (inactive).

For `Cc1cccc(-c2nc(Nc3ccc(C)c(S(N)(=O)=O)c3)c3ccccc3n2)c1`, the growth is 76.4% (inactive).

`CN(C)CCn1c2ccccc2c2nc3cc(C(F)(F)F)ccc3nc21`: the growth is 45.1% (inactive).

For the molecule `S=C(Nc1ccccc1)Nc1ccc(OCc2nc3ccccc3[nH]2)cc1`, the growth is 48.2% (inactive).
